According to PubChem BioAssay (NCI):
About 83,000 compounds went through this panel and 20% of them were active in at least one assay; those are over-represented in the sample as a whole.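 The test compound was applied at a single concentration to cells in 96-well plates for 48 hours, and percent growth was recorded.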 Activity calls are given as the source filed them. How the source made its calls: active means growth percent below 10; inactive means the rest.

Assays:
Assay in all cases: NCI-60 one-dose screen, 48 h (100 = growth as untreated, 0 = no growth, -100 = all killed)
Settings in all cases: 10 µM unless noted
[1] = system: HCT-15 colon
[2] = system: HT29 colon
[3] = system: SNB-75 CNS
[4] = system: SNB-19 CNS
[5] = system: U251 CNS
[6] = system: PC-3 prostate
[7] = system: SK-MEL-5 melanoma
[8] = system: LOX IMVI melanoma
[9] = system: SK-MEL-28 melanoma
[10] = system: UACC-62 melanoma

Measured: growth

O=C1Nc2ccccc2C2c3cccn3-c3ccccc3N12 (stereo unspecified)
inactive: [1] 53.9% | [2] 31.7% | [3] 40% | [4] 88.9% | [5] 60.2% | [6] 66.9% | [7] 80% | [8] 74.2% | [9] 94.1%

COC(c1ccc2ccccc2c1)C(C)C(F)F (stereo unspecified)
inactive: [1] 112% | [2] 98.2% | [3] 95.9% | [4] 101% | [5] 102% | [6] 96.6% | [10] 93.4% | [8] 101% | [9] 96.3%

O=C(CCCCNC(=O)c1cc(=O)c(O)co1)Nc1ccccc1
inactive: [1] 49% | [2] 98.2% | [3] 84.9% | [4] 102% | [5] 92.8% | [6] 95.9% | [8] 45.3% | [9] 103%

O=C(CCCCCCN1CC(=O)N2[C@@H](C3CCCCC3)c3[nH]c4ccccc4c3C[C@H]2C1=O)NO
active: [8] -3.25%
inactive: [1] 115% | [2] 58.9% | [3] 38.1% | [4] 74.6% | [5] 70.2% | [6] 62.7% | [10] 35.3% | [9] 60.7%

COc1ccc2cc(-c3cnc4nonc4n3)ccc2c1
active: [10] 2.86%
inactive: [1] 22.7% | [2] 13.4% | [3] 15.8% | [4] 37.7% | [5] 16.9% | [6] 25.5% | [8] 25.5% | [9] 86.3%

CC1(C)CC2=C3C=C[C@@H]4[C@@]5(C)CC[C@H](O)C(C)(C)[C@@H]5CC[C@@]4(C)[C@]3(C)CC[C@@]2(C(=O)O)CC1=O
inactive: [1] 28% | [2] 35.7% | [3] 16.8% | [4] 68.9% | [5] 32.3% | [6] 45% | [7] 25.3% | [8] 46.9% | [9] 30.9%

COc1cccc(C(=O)OCC(O)C(=O)NC23CC4CC(CC(C4)C2)C3)c1 (stereo unspecified)
inactive: [1] 96.9% | [2] 101% | [3] 95.2% | [4] 97.2% | [5] 94.1% | [6] 93.3% | [10] 93.4% | [8] 95.4% | [9] 104%

COc1cc(/C=C\c2cc(/C=C\c3ccc(O)c(OC)c3)n(C(=O)CNc3ccc(Cl)cc3)n2)ccc1O
inactive: [1] 11.3% | [2] 15.8% | [3] 25.5% | [4] 45.6% | [5] 16.1% | [6] 33.9% | [7] 15.9% | [8] 11.2% | [9] 49.5%

NC(=S)N/N=C/c1cn(-c2ccccc2)nc1-c1cc2ccccc2oc1=O
inactive: [1] 28.2% | [2] 14.7% | [4] 56.6% | [5] 45.2% | [6] 67.5% | [8] 46.3% | [9] 69.7%

C=CCCC(=O)N1C=CC(=O)[C@H](O)[C@@H]1/C=C/c1ccccc1
inactive: [1] 36.5% [100 µM] | [2] 39.4% [100 µM] | [4] 44.5% [100 µM] | [5] 33% [100 µM] | [6] 51.2% [100 µM] | [8] 27.9% [100 µM] | [9] 53.7% [100 µM]
active: [7] 0.433% [100 µM]

CC/C(Cc1ccccc1)=C(\c1ccc(OCCN2CCCCCC2)cc1)c1ccc(OC(=O)NCc2ccccc2)cc1
inactive: [4] 72.5% | [5] 49.6% | [6] 54.8% | [7] 72.5% | [10] 75.3% | [9] 87.2%
active: [1] 9.25% | [2] 5.23% | [8] 4.35%

CN1CCN(Cc2cc(NC(=O)c3cccc(C#Cc4cccc5[nH]nc(N)c45)c3)cc(C(F)(F)F)c2)CC1
inactive: [1] 10.8% | [4] 52.1% | [5] 22.2% | [6] 27.4% | [10] 12.1%
active: [2] -15.8% | [7] -5.74% | [8] -90.1% | [9] -60.5%

COc1cc(-c2nc3occn3c2-c2ccnc(NCCCNS(=O)(=O)c3ccccc3)n2)ccc1F
inactive: [1] 37.5% | [2] 16.7% | [4] 78.2% | [5] 73.4% | [6] 22.2% | [8] 31.5% | [9] 38%
active: [10] 4.35%

C=C(CN1CC=CCC1)[C@@H]1CC[C@]2(CO)CC[C@]3(C)[C@H](CC[C@@H]4[C@@]5(C)CC[C@H](O)C(C)(C)[C@@H]5CC[C@]43C)[C@@H]12
inactive: [1] 92.2% | [2] 55.3% | [4] 99.8% | [5] 88.3% | [6] 77.5% | [7] 96.2% | [10] 98% | [8] 99.8% | [9] 101%

Cn1cc(-c2csc(-c3cn(C)c4ccc(Br)cc34)n2)c2cnccc21
active: [1] -78.6% | [2] -76.2% | [4] -86.9% | [5] -80.4% | [6] -74.9% | [7] -55.7% | [10] -78% | [8] -92.1% | [9] -96%

O=C(Nc1cccc(NC(=O)C2CCCCC2)c1)c1ccccn1
inactive: [1] 100% | [2] 90.4% | [4] 111% | [5] 109% | [6] 104% | [7] 99.7% | [10] 96.8% | [8] 90.6% | [9] 103%

CN1CCN(CCCOC(=O)c2c3c(n4ccccc24)C(=O)c2ncccc2C3=O)CC1
active: [1] -39.1% | [2] -32.3% | [4] 1.8% | [5] -31.7% | [7] -98% | [8] -60.9%
inactive: [6] 17.6% | [9] 12.5%

O=C1c2cc3c(cc2-c2c1c1ccc(Cl)cc1c(=O)n2C[C@H](O)CO)OCO3
active: [1] 4.59% | [2] 0.971% | [5] 0.379% | [6] 6.95% | [7] -96.6% | [10] -62% | [8] -31.9% | [9] -6.11%
inactive: [4] 14.1%

CCSC1=CC(=O)c2ccccc2C1=O
inactive: [1] 73% | [2] 105% | [4] 87.6% | [5] 79.1% | [6] 73% | [7] 50.8% | [10] 59.1% | [8] 47.7%

Cc1ccc(O)c(NC(=O)c2ccc(CNc3ccnc(C(F)(F)F)c3)cc2)c1
inactive: [1] 49.9% | [2] 66.4% | [4] 87.1% | [5] 82.1% | [6] 78.8% | [7] 36.5% | [8] 40.6% | [9] 109%

Cc1nn(-c2ccccc2)c(/N=C/N(C)C)c1/C=C/C(=O)c1ccc(Cl)cc1
inactive: [1] 62.7% | [2] 95.4% | [3] 91.6% | [4] 100% | [5] 95.1% | [6] 85.9% | [8] 49% | [9] 89.6%

CCOc1ccc(/C=N\N=C\c2ccc(OCC)cc2)cc1
active: [1] 7.98%
inactive: [2] 34.5% | [4] 98.3% | [5] 74.4% | [6] 67.1% | [7] 88.3% | [10] 79.9% | [8] 70.5% | [9] 105%

COc1cc(C2C3=C(COC3=O)N(CCO)c3cc4c(cc32)OCCO4)cc(OC)c1OC (stereo unspecified)
inactive: [6] 14.3% | [8] 17.7% | [9] 42.8%
active: [1] 6.81% | [2] -25.4% | [4] 7.63% | [5] 9.63% | [10] 6.33%

COc1ccc(/C=C/C(=O)c2cc3c(N)c(C(=O)Nc4ccccc4C)sc3nc2C)cc1
inactive: [1] 15.2% | [6] 25% | [7] 17.7% | [10] 16.9% | [8] 18.7% | [9] 51.3%
active: [2] -27.6% | [4] 6.45% | [5] 9.39%

CCc1ccc(CCC(=O)Nc2ncc(Cc3ccc(Cl)cc3)s2)o1
inactive: [1] 21.9% | [4] 50.6% | [5] 22.8% | [6] 29.3% | [7] 34.6% | [10] 33.3% | [8] 47.6% | [9] 66.3%
active: [2] 8.1%

Cc1ccc(/C=C/C(=O)c2ccc(NC(=O)CSc3nc4c([nH]3)c(=O)n(C)c(=O)n4C)cc2)c(C)c1
inactive: [1] 70.7% | [2] 53.3% | [6] 49.3% | [7] 69.5% | [10] 69.5% | [8] 39.1% | [9] 62.2%
active: [4] 0.886% | [5] -67.5%

COc1ccc2nc3ccccc3c(NCc3ccccc3)c2c1
active: [2] 8.49% | [8] -31.1%
inactive: [1] 13.1% | [4] 24.2% | [5] 22.9% | [6] 28.6% | [7] 18.8% | [10] 45.9% | [9] 49.7%

COc1ccc(-c2cc(-c3ccc(OC)cc3)nc(NCCCNc3ccnc4cc(Cl)ccc34)n2)cc1
inactive: [4] 93.3% | [5] 70.7% | [6] 61.5% | [7] 22.7% | [10] 91.8% | [9] 37.5%
active: [1] -77% | [2] -59.6% | [8] -95%

CN(Cc1cnc2nc(N)nc(N)c2n1)c1c(Cl)cc(C(=O)NC(CCC(=O)O)C(=O)O)cc1Cl (stereo unspecified)
inactive: [1] 28% | [2] 30.4% | [4] 31.7% | [5] 33.4% | [6] 22.5% | [7] 21.3% | [10] 16.4% | [8] 13.8% | [9] 63.3%
